Experimental data taken from PubChem BioAssay (NCI).
The panel holds about 83,000 compounds, 20% with a hit somewhere; the sample as a whole holds those more often.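 96-well plates, one dose, 48 hours. Percent growth reported; active if below 10.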 Values without a mark were called inactive. Calls of active or inactive are those of the source.

Test system: HCC-2998 colon
Experiment: NCI-60 one-dose screen, 48 h (100 = growth as untreated, 0 = no growth, -100 = all killed)
Conditions: 10 µM unless noted

Row | Structure (SMILES) | growth
1 | CC(C)(C)OC(=O)NCc1ccc(CNc2c([N+](=O)[O-])cnc3ccccc23)cc1 | 84.7%
2 | NC(=O)n1c(=O)n(-c2cccc(C(F)(F)F)c2)c(=O)c2cc(-c3ccc(F)cc3F)ccc21 | 10.7%
3 | CN1CCN(Cc2ccc(NC(=O)c3cncc(C#Cc4cnc5ccc(OCCCS(C)(=O)=O)nn45)c3)cc2C(F)(F)F)CC1 | -22% (active)
4 | COc1ccc(NC2=C(Br)C(=O)C(C)=C(C)C2=O)cc1OC | 102%
5 | O=C1[C@@H]2Cc3c([nH]c4ccccc34)[C@H](c3ccc(Cl)cc3)N2C(=O)CN1C1CCN(Cc2ccccc2)CC1 | 51.4%
6 | CCOc1cccc(/C(N)=N/C(N)=N/c2nc3ccccc3s2)c1 | 111%
7 | O=C1CSC(c2cn(-c3ccccc3)nc2-c2ccc(Cl)cc2)N1c1ccccc1 (stereo not drawn) | 111%
8 | CC(Nc1c(C#N)cnc2ccc(-c3cncc(-c4n[nH]c(=O)o4)c3)cc12)c1ccccc1 (stereo not drawn) | 25.8%
9 | CCCCN1C(=O)/C(=c2\sc3n(c2=O)C2C(NN=3)N(CC)C(=O)N2CC)c2cccc(C)c21 (stereo not drawn) | 61.1%
10 | Brc1cc(-c2cc(-c3ccc4c(c3)OC=CO4)[nH]n2)cs1 | 94.7%
11 | N#C/C(=C\c1cccc2c1OCO2)C(=O)Nc1sc2c(c1C#N)CCCC2 | 120%
12 | CN1CCN(Cc2ccc(NC(=O)c3cncc(C#Cc4cnc5ccc(O[C@@H]6CCOC6)nn45)c3)cc2C(F)(F)F)CC1 | -85% (active)
13 | CCN(CC)CCOc1ccc(C(=C(C)c2ccc(OC)cc2)c2ccc(OCCN(CC)CC)cc2)cc1 | 3.44% (active)
